VHR inh abs – DUSP3 (human) phosphatase inhibition; P51452; recombinant VHR phosphatase, pNPP absorbance; inhibition, % at 13.3 µM; 290,000 compounds, 0.52% hits; AID 1654; in the data active = inhibition above about 50%
Target sequence (P51452 whole entry, looked up): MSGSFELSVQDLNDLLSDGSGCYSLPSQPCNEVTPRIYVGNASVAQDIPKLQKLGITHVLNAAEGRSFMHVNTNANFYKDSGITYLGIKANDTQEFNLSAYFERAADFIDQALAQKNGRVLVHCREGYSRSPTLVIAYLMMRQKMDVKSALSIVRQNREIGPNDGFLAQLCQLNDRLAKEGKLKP
BJeLR viability – kills HRASV12-expressing BJeLR cells. BJeLR (HRASV12) viability, CellTiter-Glo ATP luminescence, 48 h. inhibition, % (concentration not given with the values). 300,000 compounds, 0.17% hits; in the data active = inhibition above about 50%
CCHF vOTU inh – CCHFV vOTU protease inhibition | 370,000 compounds, 0.55% hits | Pep-AMC fluorescence | inhibition, % at 11.5 µM | AID 651958; in the data active = inhibition above about 30%
MazF activator – activators of E. coli MazEF toxin-antitoxin RNase; FAM/BHQ RNA-DNA oligo cleavage fluorescence, 5 h; activation, % at 20 µM; 350,000 compounds, 0.32% hits; AID 504720; in the data active = activation above about 50%
Target sequence (P0AE70 whole entry, looked up): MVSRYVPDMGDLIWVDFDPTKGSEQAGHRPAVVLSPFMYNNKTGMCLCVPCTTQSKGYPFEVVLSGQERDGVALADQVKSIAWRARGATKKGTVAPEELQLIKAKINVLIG
3CLpro inhibitor – SARS-CoV 3CLpro protease inhibition; recombinant SARS-CoV 3CLpro, quenched FRET peptide cleavage; inhibition, % at 6 µM; 290,000 compounds, 0.14% hits; AID 1706; in the data active = inhibition above about 12%
Hits are given with their value; n = inactive; x = no result given; + = active, no number. Only some compounds are listed: those with a hit (about 1.4% of all), similar ones and a draw of the others.

SMILES | VHR inh abs | BJeLR viability | CCHF vOTU inh | MazF activator | 3CLpro inhibitor
CCn1c(/C=C/c2c(C)[nH]c3ccccc23)nc2ccccc2c1=O | n | n | n | 106 | n
COc1cc2c(cc1NC(=O)CSc1nnc(-c3cccc(Cl)c3)n1-c1ccccc1)oc1ccccc12 | x | x | n | x | x
COc1ccc2c(c1)sc(N)[n+]2Cc1cc(C)cc2cccnc12 | n | 52 | n | n | n
COC(=O)C[C@@H]1CC[C@H]2[C@@H](COc3ccc(NC(=O)Nc4cccc(F)c4)cc3C(=O)N2C)O1 | x | x | n | x | x
Cc1cccc(NC(=O)c2ccc(NCC3CCCO3)c([N+](=O)[O-])c2)c1 (stereo not drawn) | n | n | n | 121 | n
CCOC(=O)c1ccc(-[n+]2c(-c3ccccc3)cc(-c3ccccc3)cc2-c2ccccc2)cc1 | x | n | x | n | x
N#CCCn1cc(C=C(C#N)C#N)c(-c2ccc(Cl)cc2)n1 | n | n | n | n | n
Cc1cccc(-c2cccc3c4c([nH]c23)[C@@H]2C[C@H](N(C)C(=O)Nc3ccccc3)[C@H]([C@H](C)O)C(=O)N2CC4)c1 | x | x | n | x | x
CCOC(=O)[C@]12CCCC=C1N(CCCOC)C(=O)[C@@H]2CC(=O)N1CCN(C(=O)c2ccco2)CC1 | x | x | n | x | x
COc1ccccc1OCCCCN1CCCCC1 | 51 | n | n | n | n
NC(=O)CN1C(=O)C(O)(CC(=O)c2ccccc2O)c2ccccc21 (stereo not drawn) | n | n | n | n | 16
O=C(NC(NC(=S)Nc1cccc(C(=O)O)c1)C(Cl)(Cl)Cl)OCc1ccccc1 (stereo not drawn) | n | n | n | n | n
O=C(Nc1ccccc1)c1ccc(NCCc2ccccc2)c([N+](=O)[O-])c1 | n | n | n | + | n
Cn1c(CNC(=O)c2ccc(Cl)cc2)nnc1SCC(=O)Nc1sc2c(c1C#N)CCCC2 | n | n | n | 106 | n
CCOC(=O)C1CCN(C(=O)Nc2ccc3nc(-c4ccco4)c(-c4ccco4)nc3c2)CC1 | 56 | n | x | n | n
Cc1occc1-c1nnc(SCC(=O)Nc2ccncc2)n1-c1ccccc1 | x | x | n | x | x
O=S(=O)(Nc1cc(F)ccc1F)c1cccc2nsnc12 | n | n | n | n | n
O=C(Nc1ccc(F)cc1)OCc1cn(Cc2cc(F)ccc2F)nn1 | x | x | n | x | x
N#C/C(=C/c1ccco1)c1nc2ccccc2s1 | n | n | n | 65 | n
Cc1[nH]c2ccccc2c1/C=C/c1nc2ccccc2c(=O)n1-c1ccc([N+](=O)[O-])cc1 | n | n | n | 589 | n
O=C(COc1ccc(Cl)cc1)Nc1ccccc1Cl | 54 | n | n | n | n
Cc1ccc(OCc2nnc(SCC(=O)Nc3ccc4c(c3)OCO4)n2Cc2ccco2)cc1 | x | x | n | x | x
Cc1ccc(NC(=O)CN(C)S(=O)(=O)c2cccc3nsnc23)cc1 | n | n | n | n | n
COc1ccc(OC)c(/C=C2\N=C(c3ccccc3)OC2=O)c1 | n | n | n | + | n
Cc1ccc(Nc2cnn(C34CC5CC(CC(CC(=O)O)(C5)C3)C4)c(=O)c2Cl)cc1 | n | n | n | n | 12
SMILES | VHR inh abs | BJeLR viability | CCHF vOTU inh | MazF activator | 3CLpro inhibitor
CCn1c(=O)cc(SCC(=O)NCc2ccccn2)c2ccccc21 | 55 | n | n | n | n
CCN1C(=O)C(=Cc2ccc(C)s2)C(=O)N(CC)C1=S | n | n | n | n | n
CCCCCN=Cc1c(C)[nH]n(-c2nc3ccccc3s2)c1=O | n | 53 | n | n | n
O=C(Nc1cccs1)OC1CC2CC1[C@H]1CCCCN1C2 (stereo partly drawn) | x | x | n | x | x
COc1cc(/C=N/NC(=O)c2cccnc2)ccc1OC(=O)c1ccc2c(c1)OCO2 | n | n | n | 72 | n
Nc1cccc2nsnc12 | n | n | n | n | n
COc1ccc(OC)c(CCNC(=O)C(C)n2nc(C)c3c(C)n(-c4ccc(C)cc4)nc3c2=O)c1 (stereo not drawn) | 56 | n | n | n | n
CC(=O)c1ccc(Nc2ccc([N+](=O)[O-])c3nonc23)cc1 | n | n | n | n | n
C/C(CC(C)C)=N\NC(=O)Nc1ccccc1 | 51 | n | n | n | n
Cc1ccc(S(=O)(=O)NCCNS(=O)(=O)c2ccc(C)cc2)cc1 | 58 | n | n | n | n
CN(C)C(=O)CCc1ccc2c3c([nH]c2c1)[C@]1(CCC2CCCC2)[C@@H](C(=O)N2CCOCC2)C[C@H](CC(=O)NC(C)(C)C)C(=O)N1CC3 | x | x | n | 59 | x
COC(=O)[C@]12C[C@H](CC(=O)NCC34CC5CC(CC(C5)C3)C4)C(=O)N(Cc3cccc4ccccc34)C1=C[C@H](C(C)(C)C)O[C@@H]2C | x | x | n | x | x
COCCCn1c(N)c(C(=O)Nc2ccccc2)c2nc3ccccc3nc21 | n | n | n | n | n
COc1ccc(-n2c(COc3ccc(Cl)cc3)nnc2SCC(=O)Nc2ccc(Oc3ccccc3)cc2)cc1 | x | x | n | x | x
Cn1c(SCC(=O)Nc2ccc3nc(SCC(=O)N4CCCC4)sc3c2)nnc1-c1ccc(N)cc1 | 52 | x | x | n | n
N#CCCn1cc(/C=C(\C#N)c2nc3ccccc3s2)c(-c2ccc(F)cc2)n1 | n | n | n | 53 | n
CC(C)(C)OC(=O)NCc1ccc(NC(=O)c2nc[nH]c2C(=O)N[C@@H](Cc2ccccc2)C(=O)OCc2ccccc2)cc1 | n | n | n | n | x
Cc1nc2sc(C(=O)OCC(=O)N3c4ccccc4CC3C)c(C)c2c(=O)[nH]1 (stereo not drawn) | n | n | n | 72 | n
N#CCC(=O)N/N=C/c1cn(Cc2ccccc2C#N)c2ccccc12 | n | n | n | n | n
c1ccc(-c2cc(-c3ccccc3)[n+](-c3ccccc3)c(-c3ccccc3)c2)cc1 | n | n | n | n | n
Cc1ccc(-c2cc(-c3ccc(C)cc3)[n+](-c3ccccc3)c(-c3ccc(C)cc3)c2)cc1 | x | 68 | x | n | x
O=C(NCc1cccnc1)c1ccc([N+](=O)[O-])cc1 | n | n | n | n | n
CC(=O)/C=C/n1c(=S)oc2ccccc21 | n | 71 | n | n | n
COc1cc(C2C(C#N)=C(N)Oc3cc(O)ccc32)cc2c1OCO2 (stereo not drawn) | n | n | n | n | n
CCOC(=O)CSC1=C(C#N)C(c2ccc(Cl)cc2)CC(=O)N1 (stereo not drawn) | n | n | n | n | n
SMILES | VHR inh abs | BJeLR viability | CCHF vOTU inh | MazF activator | 3CLpro inhibitor
CCCn1c(SCC(=O)NC2CCCCC2)nnc1-c1ccco1 | 58 | n | n | n | n
CCOC(=O)[C@@]12CCC3=C1N(CCC3)C(=O)[C@H](CC(=O)NCc1cccc3ccccc13)C2 | x | x | n | x | x
O=C(NCc1cccs1)C1CCCN(S(=O)(=O)c2cccc3ccccc23)C1 (stereo not drawn) | x | x | n | x | x
CC(C)N1CCCCC(NC(=O)c2ccc(F)c(F)c2)C1=O (stereo not drawn) | x | x | n | x | x
Cc1ccc(OCC(=O)Nc2ccc(Cl)cc2)c(-n2nc3ccccc3n2)c1 | n | n | n | 69 | n
CCN1/C(=C\c2ccc3cc(C)ccc3[n+]2CC)Sc2cc(C)c(C)cc21 | n | n | n | 82 | n
